Results on 30 compounds are retold here after PubChem BioAssay (NCI).

Common to all, as to test: NCI-60 one-dose screen, 48 h (100 = growth as untreated, 0 = no growth, -100 = all killed)
Test [1] relates to HCT-15 colon. As to conditions: 10 µM.
Test [2] has as its system HT29 colon. As to conditions: 10 µM.
Test [3] has as its system SNB-75 CNS. As to conditions: 10 µM.
The test system of test [4] is SNB-19 CNS. As to conditions: 10 µM.
In test [5] the test system is U251 CNS. As to conditions: 10 µM.
For test [6], the system named is PC-3 prostate. As to conditions: 10 µM.
Test [7] has as its system SK-MEL-5 melanoma. As to conditions: 10 µM.
The test system of test [8] is UACC-62 melanoma. As to conditions: 10 µM unless noted.
Test [9] concerns LOX IMVI melanoma. As to conditions: 10 µM.
Test [10] has as its system SK-MEL-28 melanoma. As to conditions: 10 µM.

This is part of a sample that, as a whole, favours compounds with a hit. Of some 83,000 tested, about 20% had one in any assay.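 Each cell line was grown in a 96-well plate and treated with one concentration of compound for 48 hours. Values below 10 were considered active.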 Unmarked numbers belong to inactive results. Activity calls are given as the source filed them.

`O=S(=O)(O)c1ccc(O)c2ccccc12`: the growth was 113% in test [1]; 110% in test [2]; 88.1% in test [3]; 97.8% in test [4]; 107% in [5]; 92% in test [6]. The growth was 114% in [7], 101% in test [8], 92.7% in [9] and 109% in test [10].
As for `O/N=C/c1ccc(O)cc1O`, the growth in test [1] is 89.9%; in test [2], 102%; in [3], 89.3%; in test [4], 96.6%; in [5], 90.6%; in test [6], 86.4%. Further, the growth was 104% in test [7], 96.5% in test [8], 105% in test [9] and 107% in [10].
With `CC1(C(N)=O)CCC(C(=O)O)C1(C)C` (stereo not given), the growth is 96.4% in test [1]; 104% in test [2]; 92.4% in test [3]; 99% in test [4]; 98.2% in test [5]; 98.1% in test [6]. Further, the growth in test [7] was 98%; in test [8], 87%; in [9], 104%; in test [10], 103%.
For `O=c1[nH]nc(SC2CCCCC2)c(=O)[nH]1`, the growth in test [1] was 106%; in [2], 97.1%; in [3], 82.3%; in [4], 103%; in [5], 103%; in test [6] it was 90.6%. Also, the growth in test [7] is 112%; in test [8], 113%; in test [9], 92.8%; in [10], 94.8%.
`O=C1C[C@H](c2ccccc2)[C@H](c2ccccc2)C1`: the growth is 102% in test [1]; 105% in test [2]; 91.8% in test [3]; 96.1% in [4]; 103% in [5]; 79.4% in test [6]. In addition, the growth in test [7] was 104%; in test [8] it was 90.2%; in test [9], 102%; in test [10], 109%.
Turning to `CN1C(=O)CN2CCc3ccccc3C2c2cc(Cl)ccc21` (stereo not given), the growth in test [1] was 89.7%; in [2], 108%; in test [3], 96.1%; in [4], 96.7%; in test [5] it was 103%; in test [6], 94.7%. Besides, the growth in test [7] was 91.5%; in test [8], 78.7%; in test [9], 94.7%; in test [10], -89.5% (active).
With `Cc1ccc(Cl)cc1N1C(=O)CC(Sc2ccccc2N)C1=O` (stereo not given), the growth in [1] was 93.4%; in test [2] it was 109%; in [3], 65.5%; in test [4], 102%; in test [5] it was 102%; in test [6], 89.5%. Besides, the growth in test [7] was 110%; in test [8], 95.8%; in [9], 94.7%; in [10], 92.5%.
With `O=C(O)CCCC(=O)O`, the growth was 101% in test [1]; 106% in test [2]; 85.7% in test [3]; 99.4% in [4]; 94.3% in test [5]; 95.1% in [6]. For the same compound, the growth in test [7] was 102%; in test [8], 105%; in test [9], 95.3%; in [10], 102%.
Take `CCOC(=O)C(CCC(C)C)C(=O)OCC`: the growth was 104% in test [1]; 94.4% in test [2]; 94.6% in test [3]; 109% in test [4]; 101% in test [5]; 107% in [6]. In addition, the growth in test [7] was 102%; in test [8], 101%; in test [9], 115%; in [10], 107%.
For `O=S(=O)(O)C(Nc1ccccc1)c1ccccc1` (stereo not given), the growth in [1] was 105%; in test [2], 105%; in [3] it was 71.9%; in test [4], 101%; in [5] it was 101%; in [6] it was 102%. Also, the growth is 77.3% in test [7], 88.9% in [8], 93.8% in test [9] and 104% in test [10].
As to `Cc1nc2ccccc2c(C(=O)O)c1O`, the growth in test [1] was 107%; in test [2] it was 103%; in test [3], 98.3%; in test [4], 93.1%; in test [5], 103%; in [6], 104%. In addition, the growth in test [7] is 102%; in test [8], 93.2%; in [9], 96.4%; in test [10] it was 122%.
As to `O=C(O)c1ccnc(Br)c1`, the growth in test [1] was 106%; in [2] it was 110%; in test [3], 89.5%; in test [4] it was 103%; in test [5], 100%; in test [6] it was 86.1%. For the same compound, the growth was 93.5% in test [7], 106% in test [8], 107% in test [9] and 111% in test [10].
On to `Brc1cnc2ccccc2c1`, for which the growth in test [1] was 101%; in [2] it was 102%; in [3], 106%; in test [4] it was 95.5%; in test [5], 103%; in [6] it was 97%. For the same compound, the growth is 106% in test [7], 93.4% in test [8], 101% in test [9] and 113% in test [10].
Turning to `CC(C)OC(=O)c1cc(NC(=S)OC(C)C)ccc1Cl`, the growth is 87.8% in test [1]; 70.5% in test [2]; 109% in test [3]; 92.3% in [4]; 96.6% in test [5]; 83.3% in test [6]. Besides, the growth in test [7] is 44%; in test [8], 77.1%; in test [9], 93.4%; in test [10], 101%.
For the compound `C[C@]12CC[C@@H]3c4ccc(OCC(=O)O)cc4CC[C@H]3[C@@H]1CCC2=O`, the growth in test [1] was 106%; in [2], 104%; in test [3] it was 83.5%; in [4], 103%; in test [5], 104%; in test [6] it was 95.7%. In addition, the growth in [7] is 99.9%; in [8], 96.5%; in [9] it was 86%; in [10], 118%.
As for `CCCOC(=O)C(O)c1ccccc1` (stereo not given), the growth in test [1] was 97.5%; in test [2], 103%; in [3], 96.7%; in [4], 107%; in test [5], 115%; in test [6], 101%. In addition, the growth is 104% in [7], 98.2% in test [8], 104% in test [9] and 116% in test [10].
For the compound `COc1ccc(C(O)c2ccccc2)cc1` (stereo not given), the growth in test [1] is 100%; in test [2], 105%; in test [3] it was 96.1%; in test [4], 105%; in test [5], 94.1%; in test [6], 94.7%. The growth in test [7] was 99.3%; in [8], 95.3%; in test [9], 86.2%; in [10] it was 105%.
For the compound `CCOc1ccccc1/C=N/Nc1nc2ccccc2o1`, the growth is 76.3% in test [1]; 110% in test [2]; 83.9% in [3]; 100% in test [4]; 105% in [5]; 85.8% in test [6]. In addition, the growth in test [7] was 97.7%; in test [8] it was 82.6%; in [9], 94.1%; in [10] it was 100%.
In the case of `CCCCOC(=O)c1ccc(C(C)C)cc1`, the growth in test [1] was 101%; in [2], 94.9%; in test [3], 84.3%; in test [4], 105%; in test [5], 93.8%; in test [6], 84.7%. Moreover, the growth in [7] was 106%; in [8], 103%; in test [9] it was 96.7%; in [10], 111%.
On to `CCOC(=O)CSc1c([N+](=O)[O-])ncn1C`, for which the growth in test [1] is 93.7%; in [2], 104%; in [3], 98.4%; in [4], 99.6%; in [5], 97.9%; in [6] it was 106%. Also, the growth is 96.2% in test [7], 97.8% in [8], 97.7% in test [9] and 92.6% in test [10].
For `Cn1cnc2nc(Cl)nc(Cl)c21`, the growth was 31.7% in test [1]; -29.9% (active) in [2]; 47.9% in [3]; 61.4% in test [4]; 14.2% in test [5]; 25.1% in test [6]. For the same compound, the growth is 16% in test [7], 54.9% in [8], 18.1% in test [9] and 65.1% in test [10].
In the case of `CN(C)c1ccc(S(=O)(=O)O)cc1`, the growth in [1] was 102%; in [2], 102%; in [3] it was 96.3%; in test [4] it was 109%; in test [5], 108%; in [6] it was 88.9%. For the same compound, the growth in test [7] was 98.9%; in test [8] it was 108%; in [9], 102%; in test [10], 110%.
For `Cc1ccc(C(=O)c2ccccc2)c(C)c1`, the growth in [1] was 105%; in test [2], 101%; in [3], 84.4%; in [4], 111%; in test [5] it was 110%; in [6] it was 98.3%. Further, the growth in [7] was 107%; in test [8] it was 102%; in [9] it was 93.7%; in test [10], 109%.
Take `CCC/C=C(/C(C)=O)C(=O)OCC`: the growth in test [1] was 109%; in test [2] it was 111%; in test [3] it was 89.2%; in test [4], 94.8%; in test [5], 103%; in [6], 88.5%. The growth in test [7] is 112%; in [8], 95.1%; in test [9], 102%; in test [10], 122%.
On to `COc1cc(C2NC(=O)C(C#N)=C(Nc3cccc(C)c3)S2)ccc1O` (stereo not given), for which the growth is 111% in [1]; 107% in test [2]; 89.6% in [3]; 102% in test [4]; 103% in [5]; 97.6% in test [6]. Moreover, the growth in test [7] was 101%; in [8] it was 97.8%; in [9], 99.1%; in test [10] it was 103%.
Regarding `Oc1ccc(Cc2ccccc2)c2cccnc12`, the growth in test [1] is 29.2%; in test [2], 84.3%; in test [3], 21.3%; in test [4], 19.6%; in test [5], 12.6%; in test [6], 23.4%. The growth is 3.49% (active) in test [7], -14% (active) in test [8], 4.75% (active) in test [9] and 32.2% in [10].
Consider `COC(=O)c1ccccc1N(C)C`, for which the growth in test [1] was 103%; in test [2], 94.8%; in test [3], 93.3%; in test [4], 98.8%; in test [5], 112%; in test [6], 100%. For the same compound, the growth in test [7] is 101%; in test [8], 105%; in test [9], 94.5%; in test [10], 103%.
For `O=C(Nc1cccc(NC(=O)Nc2cc(C(F)(F)F)ccc2Cl)c1)Nc1cc(C(F)(F)F)ccc1Cl`, the growth is 20.3% in test [1]; 12.4% in test [2]; 16.1% in test [3]; 36.2% in test [4]; -17.2% (active) in test [5]; 1.7% (active) in test [6]. The growth is 29.4% in [7], 19.5% in test [8], 10.2% in test [9] and 34.4% in test [10].
For the compound `Clc1ccc(-c2n[nH]c3c2Cc2ccccc2-3)cc1Cl`, the growth in test [1] is 87.8%; in test [2] it was 106%; in test [3] it was 84.9%; in [4], 93.8%; in test [5], 97.9%; in test [6], 92.4%. Also, the growth in test [7] is 95.6%; in test [8], 91.2%; in test [9], 97.4%; in [10] it was 114%.
On to `CCOc1ccc(Br)cc1/C=N\N=C\c1cc(Br)ccc1OCC`, for which the growth is 109% in [1]; 107% in test [2]; 98.5% in [3]; 117% in [4]; 103% in test [5]; 93.8% in test [6]. The growth was 109% in [7], 104% in test [8], 105% in [9] and 115% in [10].
